Test results as given in PubChem BioAssay (NCATS).
“And” between values parts separate entries of the source, which are not always exact repeats. Equal values may be shown once. Inconclusive results are not listed. The source made the active and inactive calls. Unless noted, calls follow the shape of the dose curve; as a rule, active = well fitted curve in the direction sought with a large enough effect; inconclusive = small, poorly fitted or top-dose-only effect, or another doubt; inactive = no such curve, though single readings can be large; an effect the other way counts as inactive or inconclusive.

Molecular target: Cytochrome P450 3A4 (Homo sapiens) (UniProt P08684)
Test: qHTS Assay for Activators of Cytochrome P450 3A4 (AID 885); also: nearly all actives have a fitted effect of over 65% in size; also: potency is read from the fitted curve at half-maximal effect
Details: recombinant CYP3A4, Luciferin-PPXE luminescence, 60 min; series mostly up to 57.1 µM; activity change, positive = activation: at the top concentration
Outline: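 20nM CYP3A4 + 25uM Luciferin-PPXE (=KM), 200mM KPO4; cpd 10 min RT; NADPH regen, 60 min RT; stop w/ detection buffer, 20 min; luminescence. Normalized to 57 uM ketoconazole.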

Sequence of Cytochrome P450 3A4 (Homo sapiens) (P08684 whole entry, looked up): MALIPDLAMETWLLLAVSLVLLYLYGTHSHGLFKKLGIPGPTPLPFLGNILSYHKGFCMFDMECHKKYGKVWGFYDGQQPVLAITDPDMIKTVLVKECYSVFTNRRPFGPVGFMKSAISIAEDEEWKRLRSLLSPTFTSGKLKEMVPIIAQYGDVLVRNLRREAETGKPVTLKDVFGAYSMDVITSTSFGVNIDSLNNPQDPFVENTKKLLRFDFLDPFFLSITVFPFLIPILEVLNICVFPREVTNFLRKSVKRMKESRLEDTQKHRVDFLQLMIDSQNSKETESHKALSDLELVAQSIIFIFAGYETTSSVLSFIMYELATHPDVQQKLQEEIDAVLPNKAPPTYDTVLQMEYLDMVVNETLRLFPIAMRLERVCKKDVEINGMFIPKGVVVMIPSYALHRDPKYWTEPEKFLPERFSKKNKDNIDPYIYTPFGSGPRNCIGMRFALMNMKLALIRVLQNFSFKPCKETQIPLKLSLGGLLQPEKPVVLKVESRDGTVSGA

SMILES	activity change, positive = activation	Potency
CC(=O)C1=C(O)[C@@H]2[C@@H]3c4c[nH]c5cccc(c45)C[C@@H]3C(C)(C)N2C1=O	-39.1% (inactive)	
Oc1ccc2c3c1O[C@H]1c4[nH]c5ccccc5c4C[C@]4(O)[C@H](C2)N(CC2CC2)CC[C@@]314		inactive
CCN(CC)CCO[C@H]1CC[C@@]2(C)C(=CC[C@@H]3[C@H]2CC[C@]2(C)C(=O)CC[C@H]32)C1		15.8 µM (active)

Molecular target: Cytochrome P450 2D6 (Homo sapiens) (UniProt P10635)
Test: qHTS Assay for Inhibitors and Substrates of Cytochrome P450 2D6 (AID 891); also: potency is read from the fitted curve at half-maximal effect; nearly all actives have a fitted effect of over 60% in size
Details: recombinant CYP2D6, luciferin-ME EGE luminescence; series mostly up to 57.1 µM; activity change, negative = inhibition: at the top concentration
Outline: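 Human CYP2D6 (5 nM) with 30 uM Luciferin-ME EGE (at Km) in 100 mM KPO4, compound preincubated 10 min, then NADPH regeneration system for 60 min at room temperature. Luciferin read by luminescence; normalized to 1.43 uM quinidine.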

Sequence of Cytochrome P450 2D6 (Homo sapiens) (P10635 whole entry, looked up): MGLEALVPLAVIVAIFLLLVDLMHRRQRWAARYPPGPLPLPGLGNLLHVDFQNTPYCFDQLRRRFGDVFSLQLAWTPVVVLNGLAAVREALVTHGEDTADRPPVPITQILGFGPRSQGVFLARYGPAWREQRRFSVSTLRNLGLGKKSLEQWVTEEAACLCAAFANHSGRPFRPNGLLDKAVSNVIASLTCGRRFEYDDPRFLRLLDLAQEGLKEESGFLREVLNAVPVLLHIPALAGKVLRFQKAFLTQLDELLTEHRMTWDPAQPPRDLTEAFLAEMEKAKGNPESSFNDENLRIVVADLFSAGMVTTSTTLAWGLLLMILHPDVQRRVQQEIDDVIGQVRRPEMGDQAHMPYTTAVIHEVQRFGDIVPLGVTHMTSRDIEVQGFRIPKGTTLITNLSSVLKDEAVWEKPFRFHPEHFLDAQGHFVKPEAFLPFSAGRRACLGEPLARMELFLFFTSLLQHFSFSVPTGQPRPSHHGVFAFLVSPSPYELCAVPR

SMILES	Potency
C[C@@H](C(=O)OC1C[C@H]2CC[C@@H](C1)N2C)c1ccc(Br)cc1 (stereo partly specified)	3.98 µM (active)
Oc1ccc2c3c1O[C@H]1c4[nH]c5ccccc5c4C[C@]4(O)[C@H](C2)N(CC2CC2)CC[C@@]314	2.51 µM (active) and 631 nM (active)
CCN(CC)CCO[C@H]1CC[C@@]2(C)C(=CC[C@@H]3[C@H]2CC[C@]2(C)C(=O)CC[C@H]32)C1	0.0794 µM (active)

Test system: not listed separately
Test: qHTS Assay for Lipid Storage Modulators (AID 1519; calls by dose curve; as to activity change, negative = inhibition: % is scaled to controls: 0 for no effect and ±100 for the full control effect)
Details: Drosophila S3 cells, BODIPY lipid droplet/cell ratio, laser cytometry; at 57.5 µM (top of the series); cells loaded with oleic acid
Outline: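 Cells seeded at 5,000 per well were treated with compounds over a concentration series and loaded with oleic acid (400 uM, as added). Lipid droplet fluorescence (488 nm excitation, 500-530 nm channel) was read by laser-scanning cytometry and normalized to 20 uM Triacsin C.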

SMILES	activity change, negative = inhibition
COc1ccc2c(c1)[nH]c1c(C)nccc12	2.5% (inactive)
C[C@@H](C(=O)OC1C[C@H]2CC[C@@H](C1)N2C)c1ccc(Br)cc1 (stereo partly specified)	2.43% (inactive)
CN1C(=O)COc2c(C(=O)N[C@@H]3CN4CCC3CC4)cc(Cl)cc21	3.71% (inactive)
NC(N)=NCCCCCCCCCCN=C(N)N	-3.22% (inactive)
CCN(CC)CCO[C@H]1CC[C@@]2(C)C(=CC[C@@H]3[C@H]2CC[C@]2(C)C(=O)CC[C@H]32)C1	-3.37% (inactive)

Same assay, conditions: Drosophila S3 cells, BODIPY lipid droplet/cell ratio, laser cytometry; measured here: cell count channel max response; cells loaded with oleic acid

SMILES	max response
COc1ccc2c(c1)[nH]c1c(C)nccc12	-2.86% and 7%
C[C@@H](C(=O)OC1C[C@H]2CC[C@@H](C1)N2C)c1ccc(Br)cc1 (stereo partly specified)	12.6%
CN1C(=O)COc2c(C(=O)N[C@@H]3CN4CCC3CC4)cc(Cl)cc21	5.55%
NC(N)=NCCCCCCCCCCN=C(N)N	7.9%
CCN(CC)CCO[C@H]1CC[C@@]2(C)C(=CC[C@@H]3[C@H]2CC[C@]2(C)C(=O)CC[C@H]32)C1	16%

Same assay, conditions: Drosophila S3 cells, BODIPY lipid droplet/cell ratio, laser cytometry; measured here: lipid channel max response; cells loaded with oleic acid

SMILES	max response
COc1ccc2c(c1)[nH]c1c(C)nccc12	-9.39% and 13.6%
C[C@@H](C(=O)OC1C[C@H]2CC[C@@H](C1)N2C)c1ccc(Br)cc1 (stereo partly specified)	16.9%
CN1C(=O)COc2c(C(=O)N[C@@H]3CN4CCC3CC4)cc(Cl)cc21	11.3%
NC(N)=NCCCCCCCCCCN=C(N)N	7.14%
CCN(CC)CCO[C@H]1CC[C@@]2(C)C(=CC[C@@H]3[C@H]2CC[C@]2(C)C(=O)CC[C@H]32)C1	11.9%

Molecular target: Ubiquitin carboxyl-terminal hydrolase 1 (Homo sapiens) (UniProt O94782)
Test: Inhibitors of USP1/UAF1: Pilot qHTS (AID 504865); also: nearly all actives have a fitted effect of over 35% in size; also: potency is read from the fitted curve at half-maximal effect;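 as to activity change, negative = inhibition: rhodamine fluorescence freed from ubiquitin-rhodamine substrate followed over time; top concentration of the series differs between compounds; % is scaled to controls: 0 for no effect and ±100 for the full control effect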
Details: purified USP1/UAF1, Ub-rhodamine cleavage fluorescence; series mostly up to 114 µM; activity change, negative = inhibition: at the top concentration
Outline: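 Enzyme-free wells gave the negative control, while test wells held 1nM USP1/UAF1 preincubated with compound for 15 min at room temperature. Ub-Rho at 150nM final started the reaction, and fluorescence at 480/540 nm was recorded kinetically.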

Sequence of Ubiquitin carboxyl-terminal hydrolase 1 (Homo sapiens) (O94782 whole entry, looked up): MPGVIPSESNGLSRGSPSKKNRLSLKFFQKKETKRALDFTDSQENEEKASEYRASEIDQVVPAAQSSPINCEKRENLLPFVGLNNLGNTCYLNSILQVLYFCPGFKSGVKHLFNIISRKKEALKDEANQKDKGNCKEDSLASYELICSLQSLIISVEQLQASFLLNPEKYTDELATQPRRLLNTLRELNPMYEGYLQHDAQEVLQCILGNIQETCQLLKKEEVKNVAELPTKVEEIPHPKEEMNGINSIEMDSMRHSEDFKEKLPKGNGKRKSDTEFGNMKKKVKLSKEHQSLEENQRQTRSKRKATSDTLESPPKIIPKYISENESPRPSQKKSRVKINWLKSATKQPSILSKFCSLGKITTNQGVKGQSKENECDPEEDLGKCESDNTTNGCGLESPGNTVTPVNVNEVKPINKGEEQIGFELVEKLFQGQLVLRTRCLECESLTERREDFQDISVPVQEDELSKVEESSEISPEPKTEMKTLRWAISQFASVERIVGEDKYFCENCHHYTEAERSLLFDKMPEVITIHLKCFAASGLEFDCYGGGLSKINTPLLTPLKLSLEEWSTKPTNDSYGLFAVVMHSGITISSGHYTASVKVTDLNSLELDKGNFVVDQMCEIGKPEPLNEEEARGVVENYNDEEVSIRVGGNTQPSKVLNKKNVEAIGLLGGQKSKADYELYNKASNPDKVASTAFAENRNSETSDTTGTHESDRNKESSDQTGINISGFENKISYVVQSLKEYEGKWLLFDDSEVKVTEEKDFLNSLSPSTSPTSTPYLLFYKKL

SMILES	activity change, negative = inhibition	Potency
CC(C)[C@@]1(NC(=O)[C@@H]2C[C@H]3c4cccc5[nH]cc(c45)C[C@@H]3N(C)C2)O[C@@]2(O)[C@H]3CCCN3C(=O)[C@H](Cc3ccccc3)N2C1=O	-11.4% (inactive)	
COc1ccc2c(c1)[nH]c1c(C)nccc12	-14.5% [at 54.9 µM] (inactive)	
Cl.Cl.Cl.Cl.Cl.Cl.N.N.N.N.NNNNN.NNNNN.O.O.[Ru].[Ru].[Ru]		50.1 µM (active)
C[C@@H](C(=O)OC1C[C@H]2CC[C@@H](C1)N2C)c1ccc(Br)cc1 (stereo partly specified)	-11.2% (inactive)	
CN1C(=O)COc2c(C(=O)N[C@@H]3CN4CCC3CC4)cc(Cl)cc21	-10.1% (inactive)	
NC(N)=NCCCCCCCCCCN=C(N)N	-14.4% (inactive)	
CC(=O)C1=C(O)[C@@H]2[C@@H]3c4c[nH]c5cccc(c45)C[C@@H]3C(C)(C)N2C1=O	-10.6% (inactive)	
COc1ccc2[nH]cc(C3=CCNCC3)c2c1		44.7 µM (active)
CN1CC[C@@]2(c3cccc(O)c3)Cc3nc4ccccc4cc3C[C@H]2C1	-7.24% (inactive)	
CCN(CC)CCO[C@H]1CC[C@@]2(C)C(=CC[C@@H]3[C@H]2CC[C@]2(C)C(=O)CC[C@H]32)C1		inactive

Molecular target: DNA dC->dU-editing enzyme APOBEC-3G (Homo sapiens) (UniProt Q9HC16)
Test: qHTS for inhibitors of Vif-A3G interactions: Validation (AID 588379); also: 0% is about no effect
Details: Vif-A3G protein interaction assay; series mostly up to 46.1 µM; activity change, negative = inhibition: at the top concentration
Outline: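 HeLa cells stably expressing Vif and A3G-eYFP, 700 cells/well, incubated overnight at 37 deg C, then exposed to compound overnight at 37 deg C. Inhibition of Vif-mediated degradation read as increased yellow fluorescence (Ex 488/Em 500-530) by laser-scanning cytometry.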

Sequence of DNA dC->dU-editing enzyme APOBEC-3G (Homo sapiens) (Q9HC16 whole entry, looked up): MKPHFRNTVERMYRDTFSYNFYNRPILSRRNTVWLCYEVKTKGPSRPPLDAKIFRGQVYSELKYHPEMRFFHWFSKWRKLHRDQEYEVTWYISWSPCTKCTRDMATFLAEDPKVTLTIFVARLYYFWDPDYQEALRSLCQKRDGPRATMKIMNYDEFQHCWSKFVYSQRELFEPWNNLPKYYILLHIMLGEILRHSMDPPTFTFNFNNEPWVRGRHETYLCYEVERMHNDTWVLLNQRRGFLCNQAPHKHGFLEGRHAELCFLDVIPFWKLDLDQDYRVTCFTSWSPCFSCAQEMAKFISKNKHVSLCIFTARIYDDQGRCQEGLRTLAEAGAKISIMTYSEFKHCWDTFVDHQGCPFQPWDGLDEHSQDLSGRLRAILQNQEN

SMILES	Potency	activity change, negative = inhibition
CC(C)[C@@]1(NC(=O)[C@@H]2C[C@H]3c4cccc5[nH]cc(c45)C[C@@H]3N(C)C2)O[C@@]2(O)[C@H]3CCCN3C(=O)[C@H](Cc3ccccc3)N2C1=O	inactive	
COc1ccc2c(c1)[nH]c1c(C)nccc12		0.292% (inactive)
Cl.Cl.Cl.Cl.Cl.Cl.N.N.N.N.NNNNN.NNNNN.O.O.[Ru].[Ru].[Ru]		-1.75% (inactive)
C[C@@H](C(=O)OC1C[C@H]2CC[C@@H](C1)N2C)c1ccc(Br)cc1 (stereo partly specified)		6.85% (inactive)
CN1C(=O)COc2c(C(=O)N[C@@H]3CN4CCC3CC4)cc(Cl)cc21		0.671% (inactive)
NC(N)=NCCCCCCCCCCN=C(N)N		-7.12% (inactive)
C[C@H]1C[C@H](C)C(=O)[C@@H]([C@H](O)CC2CC(=O)NC(=O)C2)C1		-5.31% (inactive)
CC(=O)C1=C(O)[C@@H]2[C@@H]3c4c[nH]c5cccc(c45)C[C@@H]3C(C)(C)N2C1=O		-2.67% (inactive)
Oc1ccc2c3c1O[C@H]1c4[nH]c5ccccc5c4C[C@]4(O)[C@H](C2)N(CC2CC2)CC[C@@]314		-3.59% (inactive)
CN1CC[C@@]2(c3cccc(O)c3)Cc3nc4ccccc4cc3C[C@H]2C1		-0.572% (inactive)
